Data on 63 compounds can be found in PubChem BioAssay AID686979 (National Center for Advancing Translational Sciences (NCATS), 2013).

Each structure is given as a SMILES string. In all, about 420,000 compounds went through this assay and about 50,000 (12%) were called active. Entries that show only a call come without a potency. Not shown: some 26% with an inconclusive outcome. The call rests on the fitted dose curve; in most records, active means well fitted inhibition curve with a large enough effect; inconclusive means small, poorly fitted or top-dose-only effect; inactive means flat fitted curve, though single readings scatter. For the sample, actives were picked, then their nearest neighbours and some compounds at random.
Potency means the concentration at half of the fitted maximal effect.

The nature of the test: qHTS for Inhibitors of human tyrosyl-DNA phosphodiesterase 1 (TDP1): qHTS in cells in presence of CPT. Further: nearly all actives have a fitted effect of over 55% in size. The note with it: chicken DT40 Tdp1-/-;hTDP1 cells + 20 nM CPT, ATP luminescence, 48 h; series mostly up to 46.2 µM. The method, boiled down: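 Chicken DT40 Tdp1-/- cells stably complemented with human TDP1 were seeded at 400 cells/well in medium containing 20 nM camptothecin, exposed to pin-transferred compounds, and grown at 37 °C for at least 48 hr. Viability was read as ATP luminescence.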
As to `COc1ncc2nc(-c3ccc(Cl)cc3)c(=O)n(-c3ccccc3)c2n1`, the Potency result was “inactive”.
In the case of `Cc1sc2ncnc(N3CCC(C(=O)NNC(=O)c4ccc(F)cc4)CC3)c2c1C`, the Potency is 18.4 µM (active).
As to `CCOc1ccc(NC(=O)c2cn(C3CCCCC3)c(=O)c3c2c2ccccc2n3C)cc1`, the Potency entry is “inactive”.
In the case of `COc1ccc(CNC(=O)Cn2nnc(-c3ccccc3F)n2)cc1`, the Potency entry was “inactive”.
In the case of `Cc1noc2ncnc(NCc3ccccc3Cl)c12` it was 18.4 µM (active); in that of `Cc1c(Cl)cccc1NC(=O)[C@@]1(CC(=O)O)CC(/C=C/c2ccccc2)=NO1`, “inactive”; in that of `Cc1ccc(N2CC(C(=O)NCCS(=O)(=O)N3CCN(c4ccccc4)CC3)CC2=O)cc1` (stereo not drawn), “inactive”.
In the case of `O=C(Oc1ccc(C(=S)N2CCOCC2)cc1)c1ccc(F)cc1` it was “inactive”; in that of `Cc1ccc(CC2C(=O)N(c3ccc(F)cc3)C(=O)C2C)cc1` (stereo not drawn), “inactive”; in that of `COc1cc(NS(=O)(=O)c2ccc3ccccc3c2)c2ncccc2c1`, 8.2 µM (active).
In the case of `O=C(O)C#Cc1cccc2ccccc12` it was “inactive”; in that of `COc1ccc(S(=O)(=O)NCC(c2ccc(C)cc2)N2CCN(C)CC2)cc1OC` (stereo not drawn), “inactive”; in that of `O=S1(=O)C[C@@H](N2CCN(CCO)CC2)[C@H](COCc2ccccc2)N1`, “inactive”.
Turning to `CSc1nc(-c2ccccc2)nc(C(Cl)Cl)n1`, the Potency was 1.16 µM (active).
Next, `O=C(NCc1ccc2c(c1)OCO2)c1ccc2c(c1)C(=O)N(CC1CCCO1)C2=O` (stereo not drawn): “inactive”; `O=C(CC1SC(N2CCCC2)=NC1=O)Nc1ccc(C(=O)NCCc2ccc(F)cc2)cc1` (stereo not drawn): “inactive”.
Next, `COC(=O)/C=C\C(=O)Nc1cccc([N+](=O)[O-])c1`: 1.03 µM (active); `CC(CN1CCC(n2nccc2NC(=O)C2CCCC2)CC1)c1ccccc1` (stereo not drawn): “inactive”.
Next, `O=C(NCc1ccc(F)cc1)C1CCC(CNc2c(N3CCOCC3)c(=O)c2=O)CC1` (stereo not drawn): “inactive”; `C/C(=N\NC(=O)CCn1nc(C)cc1C)C(C)(C)C`: “inactive”.
Consider `OCC[C@H]1C[C@H](O)[C@@H](O)[C@]2(Cc3ccccc3CO2)O1`, for which the Potency result was “inactive”.
Next, `CNc1nc(Nc2ccc(C)c(Cl)c2)nc(N)c1[N+](=O)[O-]`: “inactive”; `CCn1c(/C=N/NC(=O)c2ccc(OC)cc2)nc2ccccc21`: 13 µM (active); `Cc1cc(Nc2cccc(F)c2)n2ncnc2n1`: “inactive”.
Next, `Cc1ccc(CSCC(=O)N(C)CC(=O)Nc2cccc(F)c2)cc1`: “inactive”.
Next, `COC(=O)c1ccc2ccccc2c1OC1OC(CO)C(O)C(O)C1NC(C)=O` (stereo not drawn): “inactive”.
Take `Cc1ccc(Cl)cc1NC(=O)CCC(=O)N1CC(C)Sc2ccccc21` (stereo not drawn): the Potency was 23.1 µM (active).
`Cc1occc1-c1nnc(SCC(=O)NC2(C#N)CCCC2)n1C`: the Potency result is “inactive”.
Next, `CC(=O)Nc1cccc(Nc2nc(-c3cccs3)nc3ccccc23)c1`: 16.4 µM (active); `COc1cccc(CNC(=O)C(NS(=O)(=O)c2ccc3nc(C)sc3c2)C(C)C)c1` (stereo not drawn): “inactive”; `CCCCCNC(=O)C1c2ccccc2Oc2ccccc21`: “inactive”.
Regarding `Cc1ccccc1S(=O)(=O)N1[C@@H](c2cccc(Cl)c2)C(C(=O)O)=CC[C@H]1c1ccc(Cl)cc1`, the Potency result was “inactive”.
Turning to `Cc1ccccc1OS(=O)(=O)c1cccc([N+](=O)[O-])c1`, the Potency result is “inactive”.
As for `CC(C)Oc1ccc(C(=O)Nc2cc(=O)n(C)c(=O)n2C)cc1`, the Potency result is “inactive”.
Next, `CCOc1ccc(CNC(=O)c2ccc3c(c2)nnn3C2CCCC2)cc1`: “inactive”.
With `CCOC(=O)c1cnc(SCC(=O)NCc2ccco2)nc1N`, the Potency entry is “inactive”.
In the case of `CCOC(=O)c1cc(NC(=O)c2cccnc2)ccn1` it was “inactive”; in that of `O=C(Nc1cc(C(F)(F)F)ccc1Cl)c1cc2nc(-c3ccc4c(c3)OCO4)cc(C(F)(F)F)n2n1`, “inactive”.
Regarding `Cc1onc(C(=O)NN)c1-c1csc(COc2ccccc2)n1`, the Potency result was “inactive”.
With `Cc1ccc(C(=O)N/C(=C\c2cn(C)c3ccccc23)C(=O)N2CCN(C)CC2)cc1`, the Potency result was “inactive”.
In the case of `OCCCC1CCCCN1Cc1nc(Cc2ccccc2Cl)no1` (stereo not drawn) it was “inactive”.
Next, `O=C1CCC(C(=O)Nc2ccc(OC(F)F)cc2)N1` (stereo not drawn): “inactive”; `COc1ccccc1NC(=O)C(C)OC(=O)CC1CCCC1` (stereo not drawn): “inactive”; `CC(C(=O)c1ccc(-c2ccccc2)cc1)[n+]1cccc(Br)c1` (stereo not drawn): “inactive”.
In the case of `COc1cccc(NC(=O)COc2cc(C)cc3oc(=O)cc(C)c23)c1` it was “inactive”.
Regarding `CC(=O)c1cc(-c2ccccc2)n(CC(=O)NC2CCCCC2)c1C`, the Potency entry is “inactive”.
Next, `C[C@H]1CN([C@@H](C)CO)S(=O)(=O)c2ccc(Br)cc2O[C@H]1CN(C)C(=O)c1cnccn1`: “inactive”.
In the case of `CC(=O)Nc1ccc(S(=O)(=O)N2CCN(S(=O)(=O)c3cccs3)CC2)cc1` it was “inactive”; in that of `C/C(CC(=O)NCc1ccc(Cl)cc1)=N\NC(=O)COc1ccc(C)cc1Br`, 16.4 µM (active).
Next, `COc1ccc(CCNC(=O)c2ccc3c(c2)sc2nc(-c4ccc(C)cc4)cn23)cc1OC`: 6.51 µM (active).
On to `COCCCN1C(=O)c2ccc(C(=O)OCC(=O)NCc3ccccc3OC)cc2C1=O`, for which the Potency result is “inactive”.
Next, `O=C(COC(=O)c1n[nH]c2ccccc12)NCc1ccccc1`: “inactive”; `CCOC(=O)C(C)N(c1ccccc1Cl)S(C)(=O)=O` (stereo not drawn): “inactive”; `Cc1ccc(C(=O)N/C(=C\c2cn(S(=O)(=O)N(C)C)c3ccccc23)C(=O)N2CCCC2)cc1`: “inactive”.
In the case of `COC(=O)C1=CO[C@@H](O[C@@H]2O[C@H](CO)[C@@H](O)[C@H](O)[C@H]2O)C2C1C[C@H](O)[C@@H]2C` (stereo partly drawn) it was “inactive”.
Next, `CC(=O)Nc1ccc(S(=O)(=O)N2CCn3cccc3C2C)cc1` (stereo not drawn): “inactive”.
For `COC(=O)C1=C(C)Nc2ncnn2C1c1cccnc1` (stereo not drawn), the Potency entry was “inactive”.
Next, `COC(=O)c1ccc(Cn2c(SCC(=O)N(C)c3ccccc3)nc3ccccc32)cc1`: 20.6 µM (active).
Take `CC(C)(C)CC(C)(C)NCC(O)COCCOc1ccc(Br)cc1` (stereo not drawn): the Potency was 5.17 µM (active).
Next, `Cc1ccc(N(Cc2cc3ccccc3[nH]c2=O)C(=O)c2cccs2)cc1`: “inactive”.
Next, `Cc1cc(-c2ccc(C)c(S(=O)(=O)NC(C)Cc3ccco3)c2)on1` (stereo not drawn): “inactive”; `C=CCNC(=S)NNC(=O)c1ccc(Br)o1`: “inactive”; `CCc1ccnc(NC(=O)Nc2ccc(OCc3ccccc3)cc2)c1`: “inactive”.
